Rows were chosen to be rich in hits. Some 1.6% of all compounds tested hit in one or more screens of this group.
KCNQ2 enhance = potentiators of rat KCNQ2 potassium channel; CHO-K1 KCNQ2, FluxOR thallium flux fluorescence; stronger effect = higher value; B-score at 10 µM; 0.54% of 310,000 active;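 active = fluorescence ratio B-score at least 3 SD of library B-scores, with initial fluorescence B-score within 3 of them, cut at about 5.3 in these data; same plate scores as AID 2156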;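 also: B-score of peak minus minimum over baseline fluorescence ratio after K+ and Tl+ stimulus; positive B-score means potentiation of KCNQ2 with more thallium influx and brighter signal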
KCNQ2 block = rat KCNQ2 potassium channel inhibitors, primary screen, cell-based, CHO-K1, FluxOR thallium flux, B-score; Potassium voltage-gated channel subfamily KQT member 2 (Rattus norvegicus), O88943; 20 min; stronger effect = lower value; B-score at 10 µM; 1.1% of 310,000 active;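 active = fluorescence ratio B-score at most minus 3 library SDs, with starting brightness B-score within 2 library SDs, cut at about -5.5 in these data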
Kir21 conf inh = mouse Kir2.1 channel blockers, retest, confirmation, cell-based, FluxOR thallium flux, duplicate. shares compounds with KCNQ2 enhance. Kir2.1-expressing cells, FluxOR thallium flux fluorescence; stronger effect = lower value. Tl flux remaining, % of negative control (stronger effect = lower value), % at 10 µM. 41% of 2,300 active;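 active = Primary-screen hit whose thallium flux fell at least 3 control SD below untreated wells in both duplicates, with normal baseline fluorescence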
HEK293 ctr = counter-screen for Kir2.1 inhibitors: effect in parental HEK293 cells; FluxOR thallium flux fluorescence; 0% = unstimulated blank wells; FluxOR signal as % of negative control (100 = no effect), % at 10 µM; shares compounds with KCNQ2 enhance; 19% of 2,300 active;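 active = dye signal at least 3 control SD above or below untreated wells in both duplicates, raw fluorescence within 3, either direction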;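 also: percent is based on the flux ratio of peak minus minimum fluorescence over baseline F0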
CHO-K1 ctr = nonspecific thallium flux increase in parental CHO-K1, confirmation, counter-screen for KCNQ2 potentiator project, cell-based, FluxOR thallium flux, duplicate; shares compounds with KCNQ2 enhance; parental CHO-K1 cells, FluxOR thallium flux fluorescence; zero = vehicle mean+3SD, 100% = vehicle-minus-blank window; activity increase over 3SD of controls, % at 10 µM; 43% of 1,200 active;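 active = signal rise of at least 3 SD above the untreated control mean, in both duplicate wells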;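 also: counter screen of KCNQ2 potentiator hits so any rise reflects channel-independent effects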
KCNQ1 sel pot = human KCNQ1 channel potentiation off-target, confirmation, selectivity assay for KCNQ2 potentiator project, cell-based, CHO, FluxOR thallium flux | 28% of 1,200 active | activation over 3SD threshold, % at 10 µM | AID 2283, 2010 | CHO KCNQ1 stable, FluxOR thallium flux fluorescence; beyond 3SD, as % of vehicle-control signal | shares compounds with KCNQ2 enhance;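 active = fluorescence ratio rise of at least 3 SD of vehicle wells above their mean, in both replicate wells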
Target sequence (P51787 whole entry, looked up): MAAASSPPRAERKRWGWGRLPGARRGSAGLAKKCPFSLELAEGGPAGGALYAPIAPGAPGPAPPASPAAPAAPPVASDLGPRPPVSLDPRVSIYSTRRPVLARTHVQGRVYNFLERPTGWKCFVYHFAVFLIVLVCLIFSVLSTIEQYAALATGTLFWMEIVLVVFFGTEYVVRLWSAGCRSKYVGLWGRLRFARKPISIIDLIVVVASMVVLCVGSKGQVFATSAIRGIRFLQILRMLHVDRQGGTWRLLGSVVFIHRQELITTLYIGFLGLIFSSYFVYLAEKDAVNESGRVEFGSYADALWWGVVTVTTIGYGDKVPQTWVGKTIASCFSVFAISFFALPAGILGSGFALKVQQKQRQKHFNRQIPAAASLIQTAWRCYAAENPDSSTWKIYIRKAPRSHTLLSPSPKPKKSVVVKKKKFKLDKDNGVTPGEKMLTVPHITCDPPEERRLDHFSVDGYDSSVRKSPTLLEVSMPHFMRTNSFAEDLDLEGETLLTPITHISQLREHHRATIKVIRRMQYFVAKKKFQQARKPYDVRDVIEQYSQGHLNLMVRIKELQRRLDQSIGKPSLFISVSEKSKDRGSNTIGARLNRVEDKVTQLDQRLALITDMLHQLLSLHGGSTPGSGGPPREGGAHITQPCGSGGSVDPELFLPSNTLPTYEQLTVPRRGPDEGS
KCNQ2 pot conf = rat KCNQ2 channel potentiators, confirmation, cell-based, CHO, FluxOR thallium flux, duplicate; shares compounds with KCNQ2 enhance; AID 2287, 2010; potentiation, less the hit threshold, % at 10 µM; 68% of 1,200 active; CHO-KCNQ2 cells, FluxOR thallium flux fluorescence;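 active = fluorescence ratio rising 3 SD or more over the vehicle control mean in both replicates, plus primary screen hit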;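 also: peak minus minimum thallium fluorescence divided by baseline after K/Tl stimulus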
Kir2-1 sel = mouse Kir2.1 channel activation off-target, confirmation, selectivity assay for KCNQ2 potentiator project, cell-based, HEK293, FluxOR thallium flux; shares compounds with KCNQ2 enhance; HEK293 Kir2.1, FluxOR thallium flux fluorescence; activity over 3SD threshold, % at 10 µM; 2% of 1,200 active;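 active = fluorescence ratio rise of at least 3 SD above the vehicle-control mean, seen in both replicates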
KCNQ2 W236L MoA = potentiators of retigabine-insensitive KCNQ2 W236L, mechanism study for KCNQ2 potentiator project, cell-based, rat KCNQ2 W236L, CHO, automated patch clamp; shares compounds with KCNQ2 enhance; current increase over 3SD of negative controls (%), stronger effect = higher value, % at 25 µM; 10% of 940 active; automated patch clamp current; AID 2558, 2010;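 active = current increase at least 3 SD of the untreated controls above them in both duplicate recordings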
A number is an active result; - = inactive; . = no result shown.

SMILES | KCNQ2 enhance | KCNQ2 block | Kir21 conf inh | HEK293 ctr | CHO-K1 ctr | KCNQ1 sel pot | KCNQ2 pot conf | Kir2-1 sel | others
CC(=O)NNc1nc2ccccc2s1 | - | - | . | . | . | . | . | .
Cc1ccc(-c2cc(-c3ccc(C)o3)nc(N)c2C#N)cc1 | . | - | . | . | . | . | . | .
CCOc1cc(C(=S)N2CCCCC2)ccc1OS(=O)(=O)c1ccc(Cl)cc1 | - | - | . | . | . | . | . | .
COc1ccccc1N1CCN(C(=O)c2oc3cc(C)c(C)cc3c2C)CC1 | . | - | . | . | . | . | . | .
CC(=O)Nc1cccc(OC(=O)c2ccoc2C)c1 | . | - | . | . | . | . | . | .
Cc1ccc(SCc2cc(-c3ccc(Cl)cc3)on2)cc1 | . | - | . | . | . | . | . | .
O=C(CSc1nc2ccccc2o1)Nc1ccccc1N1CCOCC1 | - | - | 56% | - | . | . | . | .
COc1ccc(OC)c(S(=O)(=O)N2CCN(c3ccc(F)cc3)CC2)c1 | . | - | . | . | . | . | . | .
O=C(NC(=S)N1CCCCCC1)c1ccc(Cl)cc1Cl | 9.08 | - | - | 238.0% | 27.0 | 6.1 | 12.2 | - | KCNQ2 W236L MoA=-
COc1ccc(CNS(=O)(=O)c2c(C)[nH]c(C)c2C(=O)N2CCCC2)cc1 | . | - | . | . | . | . | . | .
CSC(=CC(=O)c1ccccc1)SC | . | - | . | . | . | . | . | .
Cc1cc(N2CCCCC2)c(F)cc1[N+](=O)[O-] | - | - | . | . | . | . | . | .
O=C(/C=C/c1cccc(F)c1)NC1CCN(Cc2ccccc2)CC1 | - | - | . | . | . | . | . | .
Cc1ccccc1Cn1nc(C)c(NC(=O)c2ccccc2)c1C | - | - | - | - | . | . | . | .
O=S(=O)(c1ccccc1)N(Cc1ccccc1)c1ccccn1 | . | - | - | - | . | . | . | .
COc1ccc(-c2csc3ncnc(N4CCN(c5cccc(OC)c5)CC4)c23)cc1 | . | - | . | . | . | . | . | .
Fc1ccc(C(CCNCc2ccccn2)c2ccc(Cl)cc2)cc1 (configuration not stated) | . | - | 34% | - | . | . | . | .
Cc1cc(-c2csc3nc[nH]c(=S)c23)cc(C)c1C | 15 | - | - | 262% | - | - | 36 | - | KCNQ2 W236L MoA=-
O=C(CCC(=O)N1CCOc2ccc(Cl)cc21)NCCCN1CCN(c2ccccc2F)CC1 | - | - | . | . | . | . | . | .
COc1ccc(CN(C)CC2CCCN(CCc3ccccc3C)C2)cc1O (configuration not stated) | - | - | 40% | - | . | . | . | .
COc1cccc(CNc2ccc3[nH]c(=O)[nH]c3c2)c1OCc1ccccc1F | - | - | 65.5% | - | . | . | . | .
COc1cc2ccc(=O)oc2c(CC=C(C)C)c1OC | - | - | . | . | . | . | . | .
CCC(C(=O)NCCCN(CC)Cc1ccccc1)n1nc(C)c2sc3ccccc3c2c1=O (configuration not stated) | . | - | 47% | 64% | . | . | . | .
CCc1ccc(CCC(=O)Nc2ccc(C)cc2C)o1 | 6 | - | - | - | - | - | 1.0 | - | KCNQ2 W236L MoA=-
O=C(Cc1ccccc1)Nc1ccccc1N1CCOCC1 | . | - | . | . | . | . | . | .
SMILES | KCNQ2 enhance | KCNQ2 block | Kir21 conf inh | HEK293 ctr | CHO-K1 ctr | KCNQ1 sel pot | KCNQ2 pot conf | Kir2-1 sel | others
Cc1ccccc1NC(=O)c1ccc(C)c(S(=O)(=O)Nc2cccnc2)c1 | . | - | . | . | . | . | . | .
CCCCc1ccc(-c2ccc(Br)cc2O)nc1 | 6.03 | - | - | - | - | 58.6 | - | -
O=C(NN1CC(C(=O)OCc2ccc(Cl)cc2Cl)CC1=O)c1ccccc1 (configuration not stated) | 19 | - | - | - | - | 68 | 74 | - | KCNQ2 W236L MoA=-
Cc1ccc(NC(=O)c2cc(C)nc3ccccc23)cc1 | - | - | . | . | . | . | . | .
C=CCn1c(SCC)nc2sc3c(c2c1=O)CCc1ccccc1-3 | . | - | . | . | . | . | . | .
Cc1ccc(S(=O)(=O)N2CCN(c3ccc([N+](=O)[O-])cn3)CC2)cc1 | - | - | . | . | . | . | . | .
Cc1cc(C(C)c2ccccc2)c(O)c(CN2CCOCC2)c1C (configuration not stated) | . | - | . | . | . | . | . | .
COc1cccc(NC(=O)C(C)SCc2ccccc2)c1 (configuration not stated) | - | - | . | . | . | . | . | .
COc1ccc(/C(N)=N/OC(=O)c2ccco2)cc1 | - | - | . | . | . | . | . | .
COC(=O)CSc1[nH]c2ccc(Br)cc2c1[N+](=O)[O-] | 6.46 | - | - | - | - | - | - | -
CCn1ccnc1CN(C)Cc1cn(-c2cccc(C)c2)nc1-c1cccc(F)c1 | . | - | . | . | . | . | . | .
Cc1c(C(=O)OCC(=O)N2CCC(C)CC2)oc2ccccc12 | 11 | - | - | - | 14 | - | 17 | - | KCNQ2 W236L MoA=-
CCOC(=O)COc1ccccc1C1Nc2ccccc2C(=O)N1c1cccc(Cl)c1 (configuration not stated) | . | - | . | . | . | . | . | .
CCNC(=O)CSc1nnc(-c2cccc(S(=O)(=O)N(CC)CC)c2)n1CCc1ccccc1 | . | - | . | . | . | . | . | .
COc1ccccc1CCc1nnc(CCC(=O)NC(C)Cc2ccsc2)o1 (configuration not stated) | - | - | . | . | . | . | . | .
CCOC(=O)C(NS(=O)(=O)c1ccc(Br)cc1)C(C)C (configuration not stated) | - | - | 42.5% | - | . | . | . | .
CCCn1c(=N)n(CC(O)c2ccc(C)cc2)c2ccccc21 (configuration not stated) | - | - | 60% | - | . | . | . | .
O=C(NC(Cc1ccccc1)c1nc2ccccc2[nH]1)c1cccc([N+](=O)[O-])c1 (configuration not stated) | - | - | . | . | . | . | . | .
COCCCNCCCCOc1c(Cl)cc(C)cc1Br | . | - | 44% | - | . | . | . | .
COc1cc(NC(=S)NCc2cccnc2)cc(OC)c1OC | - | - | . | . | . | . | . | .
Cc1cc(C)cc(NC(=O)Nc2ccc3c(c2)N(C)C(=O)CS3)c1 | - | - | . | . | . | . | . | .
Oc1ccc(Nc2nc(NCC3CCCO3)c3ccccc3n2)cc1 (configuration not stated) | . | - | - | - | . | . | . | .
CC(C)Cn1c(SCC(=O)c2ccc(Cl)s2)nnc1-c1ccco1 | - | -6.8 | 50% | 138% | . | . | . | .

Screens from PubChem.
